Compounds with a hit are over-represented: about 4.7% of the library has one in this group of screens.
D1 ag – agonists of human D1 dopamine receptor; activation, % at 2 µM; hit rate 1% among 360,000; P21728; HEK293 T-REx D1 cells, calcium flux, agonist mode
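Inducible HEK293 T-REx D1 cells, force-coupled to calcium signalling, were plated at 4000 cells/well with tetracycline and held overnight at 30 C. After no-wash calcium dye loading, compound-evoked calcium rise over 180 s flagged agonists.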
TRHR enhancer – allosterically enhances the human TRH receptor; TRHR cells, fluo-8 calcium fluorescence, EC20 TRH enhancement; enhancement, % at 2 µM; hit rate 0.66% among 360,000; in the data active means enhancement above about 30%
Target sequence (P34981 whole entry, looked up): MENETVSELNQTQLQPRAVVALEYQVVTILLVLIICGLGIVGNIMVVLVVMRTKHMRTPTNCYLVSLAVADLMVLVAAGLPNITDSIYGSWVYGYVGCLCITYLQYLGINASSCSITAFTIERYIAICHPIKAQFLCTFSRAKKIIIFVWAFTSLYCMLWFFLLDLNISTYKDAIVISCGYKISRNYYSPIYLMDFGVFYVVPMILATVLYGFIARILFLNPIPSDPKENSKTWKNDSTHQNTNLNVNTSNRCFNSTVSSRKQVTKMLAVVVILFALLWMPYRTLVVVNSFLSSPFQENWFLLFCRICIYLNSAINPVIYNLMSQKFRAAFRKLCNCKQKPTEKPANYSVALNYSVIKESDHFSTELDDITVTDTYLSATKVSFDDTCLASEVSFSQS
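Enhancer read-out: after compound pinning and an initial kinetic agonist-mode read, an EC20 of TRH (10 nM final) was injected and fluo-8 calcium signal (Ex 480/Em 530) followed at 1 s/cycle for 100 cycles in TRHR-expressing cells.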
D1 antag – antagonists of human D1 dopamine receptor; P21728; HEK293 TREx D1 cells, calcium flux, dopamine EC80; active compounds read low; activity change, negative = inhibition, % at 10 µM; hit rate 3.2% among 360,000; AID 504652; in the data active means activity change below about -30%
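Tetracycline-induced HEK293 Trex D1 cells, force-coupled to calcium, dye-loaded; compounds added and read 180 s, then EC80 dopamine added and calcium flux tracked kinetically another 180 s.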
D1 PAM – enhances dopamine response at the human D1 receptor. P21728. HEK293 TREx D1 cells, calcium flux, dopamine EC20 potentiation. potentiation, % at 10 µM. hit rate 0.036% among 360,000. AID 504651; in the data active means potentiation above about 30%
TRHR agonist – activates the human TRH receptor; hit rate 0.18% among 360,000; TRHR cells, calcium flux fluo-8, FDSS agonist mode; activation, % at 2 µM; P34981
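Fluo-8-loaded TRHR cells; 10 s baseline, compound added, kinetic Ca2+ fluorescence read 1/s, agonist mode.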
A number is an active result; i = inactive; nt = no result shown; ! = not confirmed by another sample. Unless noted, no stated cut-off is given here; in the data, active means activation above about 30%; inactive means the rest.

SMILES	D1 ag	TRHR enhancer	D1 antag	D1 PAM	TRHR agonist
CC1=C(C(=O)Nc2ccc(C)cc2C)C(c2ccc(Br)cc2)n2ncc(C(=O)Nc3cccc(C)c3)c2N1 (stereo unspecified)	i	i	i	i	i
N#Cc1cc(N)ccc1Sc1ccccc1	i	i	i	i	i
CCOc1cc(C2C(C(=O)OC)=C(C)NC3=C2C(=O)c2ccccc23)c(Br)cc1O (stereo unspecified)	i	i	i	i	i
CCCCC1OC2(C)OC(=N)C1(C#N)C(C#N)(C#N)C2c1ccccc1 (stereo unspecified)	i	i	i	i	i
Cc1ccc(Cn2cc(CCC(=O)NC3CCCCC3)c3ccccc32)cc1	i	i	i	i	i
CCOC(=O)C1=C(COC(=O)c2ccc(OC)c(OC)c2OC)NC(=O)NC1C (stereo unspecified)	i	i	-44	i	i
O=C(NCCc1ccccc1Cl)c1ccc(Cn2c(=O)c3cccn3c3cccnc32)cc1	i	i	i	i	i
COc1ccccc1N1CCN(C2CCCN(Cc3cccc(O)c3)C2)CC1 (stereo unspecified)	i	i	-50.4	i	i
CC(=O)Oc1c(I)cc(I)cc1C(=O)Nc1ccc(Cl)cc1	i	i	i	i	i
CC(=O)C1=C(O)CCCC1=NCc1nc2ccccc2[nH]1	i	i	-33.7	i	i
Cc1nc2c(-c3ccccc3)c(C)nn2c(C)c1CCC(=O)NCc1ccco1	i	i	-42.6	i	i
O=C(NNC(=S)NCc1ccc(Cl)cc1)c1cccnc1	i	i	-35.2	i	i
O=C(/C=C\c1ccc2c(c1)OCO2)NC1CC(=O)N(c2ccc(F)cc2)C1 (stereo unspecified)	i	i	nt	i	i
CO/N=C\CC(=O)Nc1ccc(Cl)c(Cl)c1	i	i	-30	i	i
CCOc1ccc(N(CC)C(=O)c2cc3c(s2)-c2ccc(Cl)cc2SC3)cc1	i	i	i	i	i
CCN(CC)c1ccc(-n2c(C)cc(C=O)c2C)cc1	i	i	-32	i	i
CCCC(C(=O)NC1CCCC1)N(Cc1cccs1)C(=O)c1snc(C(N)=O)c1N (stereo unspecified)	i	i	-36.1	i	i
CCC(NC(=O)c1cc(COc2cc(C)c(Cl)c(C)c2)on1)c1ccncc1 (stereo unspecified)	35.7	i	i	i	i
CCOC(=O)N1CCN(C(=O)CN(Cc2ccc(Cl)cc2)S(=O)(=O)c2ccccc2)CC1	i	i	-39	i	i
CCN1CCN(c2cc(C)c3cc(NC(=O)c4cccc(Cl)c4)ccc3n2)CC1	i	i	i	i	i
Cc1ccc(C)c(CSc2nc3c([nH]c4ccccc43)c(=O)n2C)c1	i	i	i	i	i
CSc1ccccc1NC(=O)c1ccccc1	i	i	-32	i	i
O=S(=O)(c1ccc(NC(=S)N2CCN(c3ccccc3F)CC2)cc1)N1CCOCC1	i	i	-31.4	i	i
Cc1nc(SCC(=O)OC(C)(C)C)c2c3c(sc2n1)CCCC3	i	i	i	i	i
CCOC(=O)c1c(-c2ccc(C)cc2)csc1NC(=O)/C(C#N)=C/c1ccc(O)c(OC)c1	111	i	i	i	i
SMILES	D1 ag	TRHR enhancer	D1 antag	D1 PAM	TRHR agonist
O=C(COc1ccc2oc(-c3ccccc3)cc(=O)c2c1)NCc1ccco1	i	i	i	i	i
CCn1c(=O)c2c(nc3n2CCCN3c2cccc(C)c2)n(C)c1=O	i	i	-31.1	i	i
c1ccc(CCCNc2ncnc3nc[nH]c23)cc1	193	i	-57	i	i
CCOC(=O)N1CCc2c(sc3ncn(Cc4ccc(F)cc4)c(=O)c23)C1	i	i	i	i	i
Cc1ccc(NC(=O)CSc2nc(N)cc(=O)[nH]2)cc1S(=O)(=O)N1CCOCC1	i	i	i	i	i
O=C(Nc1ccc(F)c(Cl)c1)c1cccnc1	i	i	i	i	i
O=C1C(=O)N(Cc2ccco2)C(c2cccc(Cl)c2)/C1=C(\O)c1ccc2c(c1)OCCO2 (stereo unspecified)	i	i	-52.8	i	i
Cc1cc(C(=O)OCC(=O)NC(=O)c2cccn2C)c2ccccc2n1	45	i	i	i	i
COc1ccc(CCN2C(=O)N(c3ccc(C)cc3)C(=O)C2CC(=O)Nc2ccc(F)cc2)cc1 (stereo unspecified)	i	i	i	i	i

Screening results (PubChem)
